Bioassay records: PubChem BioAssay, National Center for Advancing Translational Sciences (NCATS)
HTT cytoprotect: qHTS Multiplex Assay to Identify Dual Action Probes in a Cell Model of Huntington: Cytoprotection (ATP); PC12 HTT-Q103 induced, cytoprotection, ATP luminescence, 40 h; Potency, µM (titrated, usually from 56.4 µM), hits mostly activators; 0.14% of 230,000 active; also: nearly all actives have a fitted effect of over 45% in size
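Cells were plated at 1500 per well in phenol red-free DMEM with 5% equine and 5% calf serum. Tebufenozide (100 nM final) and compounds were added, then ATPlite reagent, and luminescence was read.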
ALDH1A1 block: qHTS Assay for Inhibitors of Aldehyde Dehydrogenase 1 (ALDH1A1). Potency, µM (titrated, usually from 75.3 µM), actives largely listed as inhibitors. AID 1030, 2008. 7.3% of 220,000 active. Purified ALDH1A1, NADH fluorescence, propionaldehyde substrate. Aldehyde dehydrogenase 1A1 (Homo sapiens), P00352; active = well fitted inhibition curve with a large enough effect, not every such curve was filed as active; inconclusive = small, poorly fitted or top-dose-only effect, or another doubt; inactive = no such curve, though single readings can be large or run the other way
Target sequence (P00352 whole entry, looked up): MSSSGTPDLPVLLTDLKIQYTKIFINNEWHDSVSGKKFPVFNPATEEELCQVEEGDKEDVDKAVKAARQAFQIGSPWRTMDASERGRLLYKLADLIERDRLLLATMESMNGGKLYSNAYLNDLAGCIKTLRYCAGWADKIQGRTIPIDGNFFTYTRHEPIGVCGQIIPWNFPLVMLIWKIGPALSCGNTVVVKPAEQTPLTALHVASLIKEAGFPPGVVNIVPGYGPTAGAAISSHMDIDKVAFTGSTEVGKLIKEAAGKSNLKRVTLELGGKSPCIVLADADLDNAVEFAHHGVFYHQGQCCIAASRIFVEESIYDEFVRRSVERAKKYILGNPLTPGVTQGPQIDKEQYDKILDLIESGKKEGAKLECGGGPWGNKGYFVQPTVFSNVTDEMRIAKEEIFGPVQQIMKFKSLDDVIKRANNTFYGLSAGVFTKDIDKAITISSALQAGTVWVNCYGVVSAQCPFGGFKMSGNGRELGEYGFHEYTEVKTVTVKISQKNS
KinaseGlo FLuc: Counterscreen for Luciferase (Kinase-Glo TM) Inhibition; Kinase-Glo luciferase, ATP luminescence, 8 min; Potency, µM (series often up to 38.3 µM), usual class: inhibitors; 0.28% of 200,000 active; also: nearly all actives have a fitted effect of over 60% in size
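Inhibition of Kinase-Glo luciferase light generation was assessed at 10 uM ATP in pH 7.2 imidazole buffer, with luminescence measured after eight minutes at ambient temperature.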
LMNA splice mod: qHTS Assay for Modulators of Lamin A Splicing | HeLa LMNA splicing GFP/RFP minigene ratio, 48 h | Potency, µM (top dose mostly 46.1 µM), hits mostly inhibitors | 0.01% of 200,000 active; active = well fitted inhibition curve with a large enough effect in the signal ratio, with a control signal flat, not every such curve was filed as active; inconclusive = small, poorly fitted or top-dose-only effect, or effect the other way, or a change in a side signal; the % refers to the signal ratio
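S3 HeLa stable clones carrying a lamin A-EGFP splicing minigene plus DsRed2 were seeded at 600 cells/well in Opti-MEM with 2% FBS, pin-dosed and incubated 48 h at 37°C. Acumen cytometry (488 nm) gave the GFP/RFP total-intensity ratio.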
HTT aggregate: qHTS Multiplex Assay to Identify Dual Action Probes in a Cell Model of Huntington: Aggregate Formation (GFP); PC12 HttQ103-GFP aggregates, Acumen cytometry, 40 h; Potency, µM (highest dose often 46.1 µM), hits mostly inhibitors; 1.1% of 220,000 active; also: nearly all actives have a fitted effect of over 60% in size
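PC12 cells stably carrying ecdysone-inducible HTT exon 1 Q103–GFP were induced with tebufenozide (100 nM final) and treated with library compounds in titration. GFP aggregates in lysates were counted by laser scanning cytometry.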
HPGD block: qHTS Assay for Inhibitors of HPGD (15-Hydroxyprostaglandin Dehydrogenase); purified HPGD, NADH fluorescence kinetic, PGE2 substrate; Potency, µM, hits mostly inhibitors; 4.3% of 150,000 active; active = well fitted inhibition curve with a large enough effect, not every such curve was filed as active; inconclusive = small, poorly fitted or top-dose-only effect, or another doubt; inactive = no such curve, though single readings can be large or run the other way
Target sequence (P15428 whole entry, looked up): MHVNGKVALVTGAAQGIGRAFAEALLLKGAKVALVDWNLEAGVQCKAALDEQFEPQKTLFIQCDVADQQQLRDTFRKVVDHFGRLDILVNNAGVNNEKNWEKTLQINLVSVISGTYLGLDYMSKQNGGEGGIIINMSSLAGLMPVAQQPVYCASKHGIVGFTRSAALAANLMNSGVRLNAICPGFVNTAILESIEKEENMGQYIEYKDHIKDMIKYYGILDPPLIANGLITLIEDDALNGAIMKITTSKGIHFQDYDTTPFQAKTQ
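NADH formation kinetics: reaction with 30 uM PGE2 and 1 mM NAD+ (final), 20 nM enzyme, Tris-HCl pH 8 with Tween 20, after 15 min compound preincubation at room temperature. Fluorescence change, last versus first of five reads.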
Each line names hits and unclear results; the compound was inactive in the other large screens. Hits are enriched below; roughly 9% of the tested compounds scored in any of these assays. Unless noted, calls follow the shape of the dose curve; as a rule, active = well fitted curve in the direction sought with a large enough effect; inconclusive = small, poorly fitted or top-dose-only effect, or another doubt; inactive = no such curve, though single readings can be large; an effect the other way counts as inactive or inconclusive.

O=C(NCCNCc1cccs1)c1ccccc1F	LMNA splice mod inconclusive (no result: HPGD block)
O=C(COc1ccc(OCc2ccccc2)cc1)NN=C1CCCC1	ALDH1A1 block 8.91µM (no result: LMNA splice mod, HPGD block)
COc1ccc(C2CC23N=C(c2ccccc2)OC3=O)cc1 (configuration not stated)	ALDH1A1 block inconclusive, HPGD block inconclusive (no result: HTT cytoprotect)
COc1ccc(C(=O)O/N=C/c2c(C(F)(F)F)nn(C)c2SCc2ccccc2Cl)cc1	HTT aggregate 10µM
COC(=O)c1ccc(NC(=O)C(C)N2Cc3ccccc3C2=O)cc1 (configuration not stated)	none (no result: HTT cytoprotect, ALDH1A1 block, KinaseGlo FLuc, HTT aggregate, HPGD block)
Cc1cc(N(CCO)CCO)ccc1N=Nc1cc(F)ccc1F	LMNA splice mod inconclusive (no result: HPGD block)
COc1ccc(OC)c(S(=O)(=O)Nc2ccc(O)c(Sc3ncn[nH]3)c2)c1	LMNA splice mod inconclusive, HPGD block 22µM
OC[C@@H]1O[C@@H](n2cnc3c(NC4CCCC4)ncnc32)[C@H](O)[C@H]1O	none (no result: LMNA splice mod, HTT aggregate)
CCOc1ccc(NC(=O)COC(=O)CCCc2c[nH]c3ccccc23)cc1	ALDH1A1 block 15.8µM
O=C(CSc1nc(O)cc(=O)[nH]1)N1c2ccccc2Sc2ccccc21	ALDH1A1 block inconclusive (no result: HPGD block)
COc1ccc2c(c1)CCc1c(C(=O)NCc3ccc(Cl)cc3)noc1-2	ALDH1A1 block 13µM
CN/N=C(\Cc1nc2ccccc2[nH]1)c1ccc([N+](=O)[O-])cc1	ALDH1A1 block 20µM (no result: LMNA splice mod, HPGD block)
CCOC(=O)c1[nH]c2c(c1-c1ccccc1)C(=O)CC(c1ccc(OCC)cc1)C2 (configuration not stated)	none (no result: HTT cytoprotect)
COc1ccc(CCNC(=O)c2ccc(CNS(=O)(=O)c3cccc(Cl)c3)cc2)cc1OC	ALDH1A1 block 3.5µM, LMNA splice mod inconclusive
COc1cc([C@@H](O)CO)ccc1OS(=O)(=O)O	none (no result: ALDH1A1 block, KinaseGlo FLuc, LMNA splice mod, HTT aggregate, HPGD block)
COC(=O)c1ccc(CSc2nnc(NCc3ccccc3)s2)o1	HPGD block 14µM
COc1ccc(CCNC2=CC(=O)N(c3ccc(F)cc3)C2=O)cc1	ALDH1A1 block inconclusive (no result: LMNA splice mod, HPGD block)
CN(C)/C=C/C1=CC(=O)CC(C)(C)C1	ALDH1A1 block 8.91µM (no result: HPGD block)
Cn1cnnc1SC(C(=O)c1ccccc1)c1ccccc1 (configuration not stated)	ALDH1A1 block inconclusive
Fc1cc(F)cc(-c2oncc2-c2nnnn2-c2ccccc2)c1	none
COCc1ccc(CN2CCCC(CO)(Cc3cccc(Cl)c3)C2)o1 (configuration not stated)	ALDH1A1 block 8.91µM (no result: HPGD block)
CCCCNC(=O)c1ccc(N2CCOCC2)c(NS(=O)(=O)c2ccc(OC)cc2)c1	ALDH1A1 block 8.91µM
Oc1ccc(C(c2nnnn2C2CCCCC2)N2CCOCC2)cc1 (configuration not stated)	HTT aggregate 2.8µM (no result: HTT cytoprotect, HPGD block)
CC1CCN(c2c(NCc3ccc(C(=O)N4c5ccccc5CC4C)cc3)c(=O)c2=O)CC1 (configuration not stated)	LMNA splice mod inconclusive, HPGD block 13µM
CC(=O)c1ccc(C)cc1OC(=O)c1cccc(F)c1	ALDH1A1 block inconclusive (no result: HPGD block)
CCOc1cccc(C(=O)Nc2cccc(-c3nc4ncccc4o3)c2C)c1	ALDH1A1 block 18µM, HPGD block inconclusive
Cc1ccccc1Nc1nc(N)nc(CSc2nnnn2-c2ccccc2)n1	ALDH1A1 block 12.6µM
CC1(C)CC(=O)C2=C(C1)NC(SCC(=O)Nc1ccccc1)=C(C#N)C2c1ccco1 (configuration not stated)	ALDH1A1 block 13µM, LMNA splice mod inconclusive
Cn1c(Cc2csc(N)n2)nnc1SCC(=O)NC1CCCCC1	ALDH1A1 block inconclusive
CN(C)c1cccc(NC(=O)CCc2ccccc2)c1	ALDH1A1 block inconclusive
CC1Cc2ccccc2N1C(=O)CN1C(=O)C(=O)N(Cc2ccccc2)C1=O (configuration not stated)	ALDH1A1 block 31.6µM
Clc1cccc(N2CCN(c3nnnn3-c3ccccc3)CC2)c1	ALDH1A1 block inconclusive, LMNA splice mod inconclusive (no result: HPGD block)
CCOC(=O)N1CCN(C(=O)c2ccccc2CCc2ccccc2)CC1	ALDH1A1 block 6.3µM
CCCC(=O)Nc1nc2n(n1)C(c1ccccc1)CC(=O)N2 (configuration not stated)	none
c1ccc2c(c1)OCC(c1nnc3n1-c1ccccc1SC3)O2 (configuration not stated)	ALDH1A1 block inconclusive, HPGD block 13µM
COc1cc([N+](=O)[O-])ccc1NC(=O)C[n+]1cccc(C(C)=O)c1	ALDH1A1 block inconclusive (no result: HTT cytoprotect, LMNA splice mod, HPGD block)
O=C(NCc1ccccc1)C1CCN(S(=O)(=O)N2CCCCCC2)CC1	ALDH1A1 block inconclusive
O=C(c1ccc(S(=O)(=O)N2CCCC2)cc1)N1CCCCCC1	none (no result: ALDH1A1 block, KinaseGlo FLuc, LMNA splice mod, HPGD block)
O=C(CSc1n[nH]c(-c2cccs2)n1)NCc1cccs1	HPGD block 17.8µM
COc1ccc(OC)c2sc(N3CCCCC3)nc12	ALDH1A1 block inconclusive, HPGD block 16µM
COCCNC(=O)c1csc2c1CCCC2	HTT aggregate inconclusive, HPGD block 15.8µM
CC(=O)Nc1ccc(NC(=O)COC(=O)Cc2c[nH]c3ccccc23)cc1	ALDH1A1 block 14.1µM
O=c1c2c(-c3ccc([N+](=O)[O-])cc3)csc2nc2n1CCC2	ALDH1A1 block 7.1µM, HPGD block 22µM
COc1ccc(-c2nc(-c3cccc([N+](=O)[O-])c3O)cc(=O)o2)cc1OC	none
CCOC(=O)CC(=O)CSc1[nH]c(=O)cc(C)c1C#N	HPGD block 14.1µM
C=CCOC(=O)N[C@H](c1ccco1)C(C(C)=O)C(C)=O	none (no result: LMNA splice mod, HTT aggregate)
CN(C)CCCN(C(=O)CCOc1ccccc1)c1nc2c(F)cccc2s1	ALDH1A1 block 3.2µM, HTT aggregate 13µM (no result: LMNA splice mod, HPGD block)
CCOC(=O)c1ccccc1NC(=O)CN1CCC(n2nnc3cc(C(F)(F)F)ccc32)CC1	none (no result: ALDH1A1 block, KinaseGlo FLuc, LMNA splice mod, HPGD block)
